Measurements published in ChEMBL document CHEMBL4513135, “CO-ADD screening of IQOG CSIS (Spain) compounds”.
Measured potencies and affinities stand elsewhere.

How the values were obtained:
Klebsiella pneumoniae = details: Concentration 32 ug.mL-1; ASSAY_TEST Inhibition of Bacterial Growth; detection method Absorption (OD600); MEDIA CAMHB; plate type 384well; NBS; CORNING #3640; time 18 hr
Candida albicans = details: 32 ug/mL
Cryptococcus neoformans = details: Concentration 32 ug.mL-1; ASSAY_TEST Inhibition of Fungal Growth; detection method Resazurin; Absorption (OD600-OD570); plate type 384well; NBS; CORNING #3640

SMILES	Inhibition (Klebsiella pneumoniae) [%]	Inhibition (Candida albicans) [%]	Inhibition (Cryptococcus neoformans) [%]
Cn1ccnc1C1C2=C(CC(C)(C)CC2=O)Oc2nc3c(c(N)c21)CCC3 (stereo unspecified)	9.18	-1.44	-62.95
COc1ccc(C2c3c(nc4c(c3N)CCCC4)Oc3ccc4ccccc4c32)cc1OC (stereo unspecified)	-20.58	2.65	0.83
Cc1[nH]c2ccc(OCc3ccccc3)cc2c1C(=O)NN	5.83	1.23	-5.65
Cl.N#Cc1cc(C#N)c(N2CCCC2)nc1Cl	14.18	3.61	-52.24
COc1cc(Br)c(C=O)cc1OC	3.95	3.94	-3.9
C=C1CN(C)c2c(C#N)cc(C#N)c(=N)n21	9.83	2.03	-52.46
Cc1ccc(C2C(C#N)=C(N)Oc3c2ccc2ccccc32)cc1 (stereo unspecified)	1.87	-0.54	-6.98
O=C(NNCCc1ccccc1)c1cc2ccccc2[nH]1	0.93	-1.59	-3.77
O=C(Cc1c[nH]c2ccccc12)NNCc1ccccc1	1.88	0.22	-1.3
COc1nc2nc3c(c(N)c2cc1C#N)CN(Cc1ccccc1)CC3	8.31	1.24	-69.67
Cc1ccc(C2c3c(nc4c(c3N)CCCC4)Oc3ccc4ccccc4c32)cc1 (stereo unspecified)	2.87	1.23	2.32
N#CC1(Br)C(=NBr)Oc2c(ccc3ccccc23)C1c1ccccc1[N+](=O)[O-] (stereo unspecified)	24.4	25	-80.63
Cn1ccnc1C1C(C#N)=C(N)Oc2c1ccc1cccnc21 (stereo unspecified)	9.74	0.91	-53.28
COc1ccc(C2c3c(ccc4ccccc34)OC(=N)C2(Br)C#N)cc1OC (stereo unspecified)	2.61	7.63	-66.17
C#CCN(C)c1cc(C)nc(C)n1	18.17	5.55	-42.1
N#Cc1cccnc1Cl	9.13	-0.53	-53.41
COc1ccc(C2C(C#N)=C(N)Oc3ccc4ccccc4c32)cc1OC (stereo unspecified)	12.8	5.6	-62.6
COC(=O)/C(=C/c1ccc(O)cc1)NC(=O)c1ccccc1	-14.62	1.73	-3.07
COc1ccc(-c2cc(-c3cc4ccc(OC)cc4nc3Cl)cc(=O)[nH]2)cc1	4.32	-0.61	-66.65
Nc1c2c(nc3c1C(c1ccc([N+](=O)[O-])cc1)c1c(ccc4ccccc14)O3)CCCC2 (stereo unspecified)	9.13	1.59	-0.47
Cc1ccc2nc(Cl)c(/C=N/NCc3ccccc3)cc2c1	7.66	14.7	-3.59

SMILES	Inhibition (Klebsiella pneumoniae) [%]	Inhibition (Candida albicans) [%]	Inhibition (Cryptococcus neoformans) [%]
CCOC(=O)c1c(C)[nH]c(=O)c(C#N)c1-c1ccccc1	10.06	2.08	-38.24
CC1=C(C(=O)N2[C@@H]3C[C@H]4CCC3(CS2(=O)=O)C4(C)C)C(c2ccccc2)C(C#N)=C(N)O1 (stereo partly specified)	14.51	3.41	-6.44
CC(=O)Nc1n[nH]c2nc(N)c(C#N)c(-c3ccccc3)c12	17.23	3.09	-57.93
CNCc1cc2ccccc2n1C.Cl	8.53	1.26	-5.12
C#CCN1CCc2nc3nc(N4CCCC4)c(C#N)cc3c(N)c2C1	10.68	1.92	-92.31
N#Cc1c(Cl)nc(N2CCCCC2)c(C#N)c1-c1ccccc1	-24.06	3.22	-3.56
COc1ccc2c(ccn2C)c1	14.15	1.33	-1.95
CCOC(=O)c1c(C)nc2nc3c(c(N)c2c1-c1ccc(Cl)cc1)CCCCC3	1.2	-0.36	-57.83
Cc1ccc(C2c3c(Cl)nnnc3Oc3ccc4ccccc4c32)cc1 (stereo unspecified)	9.62	2.22	-3.15
CC#CCN.Cl	8.69	3.96	-2.53
CCOC(=O)C1=C(C)Oc2nc3c(c(N)c2C1c1nccn1C)CCCCC3 (stereo unspecified)	6.14	3.82	-4.74
COc1ccc(C2c3ccc4ccccc4c3OC(=NBr)C2(Br)C#N)cc1 (stereo unspecified)	6.43	2.22	-24.77
COc1ccc(C2C(C#N)=C(N)Oc3[nH]nc(C)c32)cc1 (stereo unspecified)	-10.09	1.54	-3.79
CC(C)CC(C)NNC(=O)c1cc2ccccc2[nH]1 (stereo unspecified)	-2.7	-0.37	-6.14
C#CCN(C)Cc1cc2cc(OC)ccc2n1C	12.36	5.35	-77.43
CNN=C1N=C(SCc2ccccc2)SC1=O	8.63	-0.64	-3.27
Cn1c(C(=O)O)cc2cc(OCCCC3CCN(Cc4ccccc4)CC3)ccc21	12.92	6.79	-100.02
N#Cc1c(NC2CCC(Cc3ccccc3)CC2)nc(NC2CCN(Cc3ccccc3)CC2)c(C#N)c1-c1ccccc1 (stereo unspecified)	-7.01	2.46	-20.4
Cc1nc(NO)c2c(C)nn(-c3ccccc3)c2n1	17.6	0.21	-3.47
CCOC(=O)c1c[nH]c2ccc(OCc3ccccc3)cc12	12.72	0.34	-4.09
CCOC(=O)c1cn(C)c2ccccc12	12.15	7.9	-4.62
